About 79,000 compounds went through this panel and 15% of them were active in at least one assay; those are over-represented in the sample as a whole. No stated cut-off is given here; in the data, active means growth inhibition above about 70%; inactive means the rest.
Key:
[1] = NCI Yeast Anticancer Drug Screen. Data for the rad50 strain (AID 155);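 further: 0% = growth of vehicle-only cultures of the same strain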; details: S. cerevisiae rad50 strain growth inhibition; at 50.0 µM; active compounds read high
Method in brief: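 Compounds were tested on a yeast strain with an engineered DNA damage repair alteration; the reported value is growth inhibition normalised to vehicle treatment.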

[2] = NCI Yeast Anticancer Drug Screen. Data for the mec2-1 strain (AID 157); details: S. cerevisiae mec2-1 strain, at 50.0 µM, active compounds read high
Method in brief: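 Vehicle-treated cultures served as reference for growth inhibition of compound-exposed mec2-1 yeast.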

[3] = NCI Yeast Anticancer Drug Screen. Data for the sgs1 mgt1 strain (AID 161);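 further: 0% = growth of cultures given vehicle only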; details: S. cerevisiae sgs1 mgt1 strain, at 50.0 µM, active compounds read high
Method in brief: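 Test agents were incubated with a DNA-repair-mutant yeast strain. Growth was then read and compared against vehicle-treated controls.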

[4] = NCI Yeast Anticancer Drug Screen. Data for the cln2 rad14 strain (AID 165);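 further: 0% = growth equal to vehicle treated cultures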; details: S. cerevisiae cln2 rad14 strain, at 50.0 µM, active compounds read high
Method in brief: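 Each compound was tested on cln2 rad14 yeast. Inhibition of growth was calculated against vehicle-exposed controls.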

[5] = NCI Yeast Anticancer Drug Screen. Data for the bub3 strain (AID 167); details: S. cerevisiae bub3 mutant strain, at 50.0 µM, active compounds read high
Method in brief: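 Growth of a checkpoint-deficient yeast mutant is measured after compound exposure. Values represent inhibition relative to vehicle.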

[6] = NCI Yeast Anticancer Drug Screen. Data for the mlh1 rad18 strain (AID 175); details: S. cerevisiae mlh1 rad18 strain growth inhibition; at 50.0 µM; active compounds read high
Method in brief: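 Vehicle-treated cultures served as the reference for growth inhibition in a yeast strain carrying DNA damage repair alterations exposed to each compound.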

Measured: growth inhibition

O=[N+]([O-])c1ccc(/C=C/c2cc(N(CCO)CCO)c3ccccc3n2)cc1
inactive: [1] 8.35% | [2] -1.05% | [3] -31.2% | [4] -11.1% | [5] -0.4% | [6] -2.95%

CCCCCCSc1ccc([N+](=O)[O-])cc1[N+](=O)[O-]
inactive: [1] 4.95% | [2] -6% | [3] -10.6% | [4] -6.8% | [5] 24.9% | [6] -21.1%

CN(C)c1ccc(-c2ccncc2)cc1
inactive: [1] 21.6% | [2] 15.2% | [3] 18.9% | [4] -11.8% | [5] 17.4% | [6] 17.2%

CC(C)CCNCCCCCCl
inactive: [1] 62.5% | [2] 37.3% | [3] 36.7% | [4] 36.6% | [5] 26.8% | [6] 67.1%

COC1CCC2CC3(CCC2(C)C1O)OCCO3 (stereo not given)
inactive: [1] 1.25% | [2] 0.85% | [3] -1.45% | [4] -12.3% | [5] 26.1% | [6] -14.4%

COc1ccc(C23CCC(=O)N2CCS3)cc1 (stereo not given)
inactive: [1] -1.25% | [2] -20.3% | [3] -10.7% | [4] 8.15% | [5] 30% | [6] 2.8%

Nc1cc(C(=O)O)c2ccccc2c1
inactive: [1] 4.5% | [2] -6.95% | [3] -5.7% | [4] -16.8% | [5] 3.45% | [6] 5.15%

CCC(=O)OCC(OC(=O)CC)C(OC(=O)CC)C(OC(=O)CC)C(COC(=O)CC)OC(=O)CC (stereo not given)
inactive: [1] -0.5% | [2] 6.95% | [3] -16.6% | [4] -31.6% | [5] 1.35% | [6] -3.75%

Nc1c(Cl)ncnc1NCCN1CCOCC1
inactive: [1] -3.85% | [2] 1.9% | [3] 1.55% | [4] -22.1% | [5] -17.5% | [6] -18.4%

O=C(O)c1cc(Br)ccc1[N+](=O)[O-]
inactive: [1] -5.8% | [2] -25.4% | [3] 3.95% | [4] 7.05% | [5] -1.95% | [6] -11%

O=C1C(c2ccccc2)=C(c2ccccc2)c2ccccc21
inactive: [1] -8.2% | [2] 19.6% | [3] 21% | [4] -18.4% | [5] 32% | [6] 14.4%

C=NC1CCCCC1
inactive: [1] 0.95% | [2] -3.75% | [3] -10.6% | [4] 2% | [5] 14.7% | [6] 3.75%

C#CCN(CCO)Cc1ccccc1
inactive: [1] -3.4% | [2] -18.6% | [3] -3.75% | [4] 9.25% | [5] -4% | [6] 2.7%

C/C(=C\CNc1ncnc2c1ncn2C1CCCCO1)COP(=O)(O)O (stereo not given)
inactive: [1] 19.6% | [2] 6.4% | [3] 19.6% | [4] 22.2% | [5] -4.8% | [6] 27.9%

CCOC(=O)C(C(=O)OCC)C(C(=O)OCC)C(=O)OCC
inactive: [1] -22.7% | [2] 4.45% | [3] -6.2% | [4] -9.65% | [5] -14.5% | [6] -9.05%

COc1cc2c(c([N+](=O)[O-])c1)NC(=O)CS2
inactive: [1] -81.2% | [2] -60.5% | [3] -17.2% | [4] -4.5% | [5] 0.95% | [6] -28.1%

Cc1nc(N)c(N=O)c(=O)[nH]1
inactive: [1] 13.2% | [2] 8.75% | [3] 14.2% | [4] 9.5% | [5] 10.9% | [6] 7.35%

CCCC(O)c1ccccc1C (stereo not given)
inactive: [1] 17.6% | [2] 13.9% | [3] 1.4% | [4] -17.2% | [5] 4.6% | [6] 12.1%

CC(=O)OC1CCCCCCC1
inactive: [1] -13.2% | [2] 14.6% | [3] 15.5% | [4] -3.2% | [5] 19.5% | [6] 6.05%

NC(=O)CC(N)C(=O)NC(Cc1ccccc1)C(=O)NC(Cc1ccccc1)NC(=O)C(Cc1c[nH]c2ccccc12)C(=O)O (stereo not given)
inactive: [1] -18.6% | [2] 8.05% | [3] -11.1% | [4] -13.2% | [5] 1.85% | [6] 1.95%

CCOC(=O)N1Cc2cc3ccc(OC)cc3nc2C1
inactive: [1] 6% | [2] -4.15% | [3] -21.1% | [4] -10% | [5] -24.4% | [6] 3.9%

Cc1ccc2nnc(NS(=O)(=O)c3cc(C)c(Cl)cc3S)n2n1
inactive: [1] -30.3% | [2] -7.75% | [3] -24.9% | [4] -16.9% | [5] -0.9% | [6] -25.4%

CCOC(=O)c1cc(Cl)nc(Cl)c1
inactive: [1] 6.95% | [2] -16.6% | [3] -1.8% | [4] -3.15% | [5] 4.5% | [6] -10.4%

CC(=O)Nc1c(C)n(C)n(-c2ccccc2)c1=O
inactive: [1] -2.45% | [2] -12.7% | [3] 23.4% | [4] 31.1% | [5] 17.6% | [6] 13.6%

CC(Cc1ccco1)C(=O)O (stereo not given)
inactive: [1] 9.2% | [2] 15.4% | [3] -0.3% | [4] -14% | [5] 1.9% | [6] -11.2%

CCC(C(=O)c1cccs1)C(O)(C(F)(F)F)C(F)(F)F (stereo not given)
inactive: [1] -13.8% | [2] 4.6% | [3] -28.4% | [4] -83.2% | [5] -31.4% | [6] 22.9%

Cc1ccc(C2(C)NC(=S)N(NC(N)=S)C2=S)cc1 (stereo not given)
inactive: [1] 32.3% | [2] 19.8% | [3] 7.15% | [4] 3.25% | [5] 4.65% | [6] 21.8%

C/C(CC(=O)Nc1ccc(Cl)c(Cl)c1)=N/NC(=O)C[N+](C)(C)C
inactive: [1] -9.25% | [2] -14.7% | [3] -6.3% | [4] 26.6% | [5] -14.8% | [6] -6.1%

O=C(OCC(F)(F)C(F)(F)C(F)(F)C(F)(F)C(F)(F)C(F)F)OCC(F)(F)C(F)(F)C(F)(F)C(F)(F)C(F)(F)C(F)F
inactive: [1] 0.1% | [2] 9.05% | [3] -5.45% | [4] -3.65% | [5] -0.6% | [6] 0.95%

CC(NC(=O)N(C)C)NC(=O)N(C)C
inactive: [1] -17.9% | [2] -22.3% | [3] -5.15% | [4] -5.85% | [5] -0.9% | [6] -4.95%

CCOc1ccccc1NC(=O)C1=C(C)NC(C)=C(C(=O)Nc2ccccc2OCC)C1c1ccc([N+](=O)[O-])cc1
inactive: [1] -20.3% | [2] 27.2% | [3] -3% | [4] -4.9% | [5] 30.8% | [6] -7.2%

NC(N)=NCCCCC(=O)Nc1ccc(S(N)(=O)=O)cc1
inactive: [1] 6.15% | [2] -0.65% | [3] -13.2% | [4] -6.15% | [5] -3.75% | [6] -19.2%

NC(=S)NNC(=S)NC(=O)c1ccco1
inactive: [1] -39.8% | [2] 5.55% | [3] 5.05% | [4] 14.3% | [5] 22.1% | [6] -18.7%

C/C=C(\Cl)C(OC(C)=O)OC(C)=O
inactive: [1] -1.45% | [2] -0.2% | [3] -6.15% | [4] -6.8% | [5] 18.4% | [6] 2.55%

CC(C)OP(=O)(OC(C)C)/C(N)=N/Nc1ccc([N+](=O)[O-])cc1
inactive: [1] 25.6% | [2] -0.2% | [3] -5.6% | [4] 2.65% | [5] -3.95% | [6] -7.7%

c1ccc(Cc2c[nH]c3ccccc23)cc1
inactive: [1] 9.45% | [2] -0.05% | [3] 9.4% | [4] -9.6% | [5] -1.85% | [6] 14.9%

CC(=O)OC12C=CC(=O)N1c1ccccc1C(=O)O2 (stereo not given)
inactive: [1] 18.4% | [2] 8.8% | [3] 25% | [4] 29.2% | [5] 13.8% | [6] 42.4%

CCCCC1(CCS)C(=O)NC(=Nc2ccccc2)NC1=O (stereo not given)
inactive: [1] -0.95% | [2] -3.95% | [3] 11.8% | [4] -37.3% | [5] 22.7% | [6] -11.8%

CCOC(=O)N1C=Cc2c(c3ccccc3n2C)N1C(=O)OCC
inactive: [1] 3.85% | [2] 1% | [3] 2.15% | [4] -6.3% | [5] 5.7% | [6] -6.95%

COc1ccc(C(CC(C)(C)C)c2ccc(OC)cc2)cc1
inactive: [1] -0.9% | [2] -9% | [3] 5.15% | [4] -44.5% | [5] -11.9% | [6] -11.1%

Reference: PubChem BioAssay (NCI)
